Measured values published in PubChem BioAssay (NCATS).
Results filed as inconclusive are left out. The source made the active and inactive calls. Unless noted, calls follow the shape of the dose curve; as a rule, active = well fitted curve in the direction sought with a large enough effect; inconclusive = small, poorly fitted or top-dose-only effect, or another doubt; inactive = no such curve, though single readings can be large; an effect the other way counts as inactive or inconclusive.

Legend:
[1] = Cell Viability - BJ (AID 421; calls by dose curve;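 also: potency is read from the fitted curve at half-maximal effect; cells exposed to compound for 40 hours at 37 °C before readout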); conditions: BJ fibroblast viability, qHTS
In short: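 Cytotoxicity in human BJ foreskin fibroblasts is scored as loss of cellular ATP after a 40-hour exposure, measured by luciferase luminescence. Controls are DMSO and 100 uM tamoxifen.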

[2] = Cell Viability - Jurkat (AID 426;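 active = dose-dependent loss of cell ATP signal giving a full or clear fitted curve, ranked by lower potency value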;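 also: potency is read from the fitted curve at half-maximal effect; cells exposed to compound for 40 hours at 37 °C before ATP read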); conditions: qHTS
In short: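 Seed 5000 Jurkat E6-1 cells/well; add compound; incubate 40 hr at 37 °C; add CellTiter-Glo; wait 20 min at room temperature; read luminescence. Fit concentration-response with Hill equation for AC50.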

[3] = Cell Viability - Hek293 (AID 427;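 active = compounds whose dose-response curve shows a full or clear partial loss of cell viability, called from curve shape rather than a numeric limit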;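 also: potency is read from the fitted curve at half-maximal effect; cells exposed to compound for 40 hours at 37 °C before reading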); conditions: qHTS
In short: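 qHTS, human embryonic kidney (adenovirus-transformed) cells; 40 hr cpd, 37 °C; CellTiter-Glo ATP luminescence. Norm: DMSO = 0, 100 uM tamoxifen = 100% inhibition. Hill-fit AC50.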

[4] = Cell Viability - HepG2 (AID 433; calls by dose curve;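 also: potency is read from the fitted curve at half-maximal effect; cells exposed to compound for 40 hours; potency for ATP loss meaning cytotoxicity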); conditions: qHTS
In short: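 Cytotoxicity read as ATP loss (CellTiter-Glo luminescence) after 40 hr compound exposure of HepG2, 1500 cells/well, 37 °C. AC50 by Hill equation; 0% set by DMSO, 100% inhibition by 100 uM tamoxifen.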

[5] = Cell Viability - MRC5 (AID 434; calls by dose curve;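 also: potency is read from the fitted curve at half-maximal effect; cells exposed to compound for 40 hours at 37 °C; potency reflects cytotoxicity seen as loss of intracellular ATP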); conditions: MRC5 lung fibroblast viability, qHTS
In short: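 MRC5 normal human lung fibroblasts (1500/well) were treated with compounds for 40 hr at 37 °C in complete medium, and viable cells were measured as intracellular ATP by CellTiter-Glo luminescence. AC50 came from Hill fits, normalized to DMSO and 100 uM tamoxifen.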

[6] = Cell Viability - SK-N-SH (AID 435; calls by dose curve; also: potency is read from the fitted curve at half-maximal effect); conditions: SK-N-SH neuroblastoma cell viability qHTS
In short: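 qHTS cytotoxicity: CellTiter-Glo ATP luminescence after 40 h compound exposure of human neuroblastoma SK-N-SH cells at 37 °C. AC50 derived by Hill-equation fitting, with DMSO as basal and 100 uM tamoxifen as full inhibition.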

[7] = biological target: Mitogen-activated protein kinase 10 (Mus musculus) (UniProt Q61831); test: JNK3 AlphaScreen Assay (AID 530; active = well fitted curve in either direction with a large enough effect, not every such curve was filed as active;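 also: kinase came from lysate of stimulated human HepG2 cells; signal reports phosphorylation of biotinylated GST-cJun 1-79 at Ser73 with 10 µM ATP; % is scaled to controls: 0 for no effect and ±100 for the full control effect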); conditions: JNK3 lysate, c-Jun phosphorylation; series mostly up to 57.1 µM
In short: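 JNK3 came from HepG2 lysates pre-activated with IL-1beta and TNF-alpha and phosphorylated biotinylated GST-cJun (1-79) at 10 uM ATP, pH 7.6, room temperature. Compounds were titrated. AlphaScreen signal used anti-phospho-cJun (Ser73) antibody.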

[8] = Cell Viability - N2a (AID 540); conditions: N2a mouse neuroblastoma cell viability; activity change, negative = cytotoxicity: at 92.2 µM (top of the series);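 also: plate controls were DMSO alone for no effect and tamoxifen control for full effect; nearly all actives have a fitted effect of over 45% in size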
In short: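 First, 1500 N2a cells per well incubate 5 hr at 37 °C; next, compounds are added and incubated 40 hr at 37 °C; finally CellTiter-Glo is added and luminescence read after 20 min, with AC50 derived by Hill modeling.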

[9] = Cell Viability - NIH 3T3 (AID 541); conditions: NIH 3T3 cell viability, qHTS; activity change, negative = cytotoxicity: at 92.2 µM (top of the series);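 also: cells exposed to compound for 40 hours; plate controls were DMSO alone for no effect and tamoxifen positive control for full effect; nearly all actives have a fitted effect of over 25% in size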
In short: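 AC50 values reflect concentration-dependent loss of intracellular ATP in NIH 3T3 cells after 40 hr treatment in complete culture medium, quantified by luciferase-based luminescence.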

[10] = Cell Viability - HUV-EC-C (AID 542); conditions: HUV-EC-C endothelial cell viability, qHTS; series mostly up to 92.2 µM;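 also: cells exposed to compound for 40 hours; % is scaled to controls: 0 for no effect and ±100 for the full control effect; nearly all actives have a fitted effect of over 35% in size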
In short: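 Decrease in cellular ATP, quantified by luciferase luminescence, reflects toxicity in normal human vascular endothelial HUV-EC-C cells given compound for 40 hr in complete culture medium. Values are AC50s from concentration-response curves.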

[11] = Cell Viability - H-4-II-E (AID 543); conditions: H-4-II-E rat hepatoma viability; series mostly up to 92.2 µM;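 also: cells exposed to compound for 40 hours; % is scaled to controls: 0 for no effect and ±100 for the full control effect; nearly all actives have a fitted effect of over 35% in size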
In short: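 Here, cytotoxicity is measured in the rat hepatoma line H-4-II-E as loss of intracellular ATP after 40 hr compound treatment, detected by luciferase luminescence.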

[12] = Cell Viability - SH-SY5Y (AID 544); conditions: SH-SY5Y neuroblastoma cell viability; viability change, negative = cytotoxic: at 92.2 µM (top of the series);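 also: cells exposed to compound for 40 hours; nearly all actives have a fitted effect of over 55% in size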
In short: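 Cytotoxicity is scored as a concentration-dependent fall in intracellular ATP in human SH-SY5Y cells treated 40 hr in complete culture medium. Potency is expressed as AC50 from a Hill equation fit.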

[13] = Cell Viability - Mesenchymal (AID 546); conditions: mesenchymal cells viability, qHTS; series mostly up to 91.7 µM;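 also: cells exposed to compound for 40 hours before reading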
In short: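 Normal human renal glomerulus-derived kidney mesenchymal cells, 1000 per well in complete medium, were treated with compounds for 40 hr at 37 °C. Viability was read as intracellular ATP by CellTiter-Glo luminescence; AC50 values came from Hill-equation fits of qHTS concentration-response data.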

[14] = Cellular Toxicity (caspase-3) HepG2 (AID 654); conditions: HepG2 caspase-3 activation, luminescence; series mostly up to 92.2 µM;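 also: cells exposed to compound for 16 hours before reading; 0% = DMSO alone and 100% = caspase signal from 100 µM tamoxifen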
In short: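 qHTS, HepG2, 1500 cells/well, complete medium; cpd 16 h 37 °C; Caspase-Glo 3/7, 20 min RT; lum. Norm: DMSO vs 100 uM tamoxifen; AC50 Hill fit.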

[15] = Cellular Toxicity (caspase-3) Jurkat (AID 655); conditions: Jurkat caspase-3 activation, luminescence; caspase-3 activation: at 92.2 µM (top of the series), DMSO = 0%, tamoxifen = 100%;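 also: cells exposed to compound for 16 h at 37 °C before reading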
In short: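 Luminescent Caspase-Glo 3/7 read-out (20 min, room temperature) after 16 h compound treatment at 37 C of 5000 Jurkat cells per well. AC50 derived by Hill-equation fitting, scaled between DMSO basal and 100 uM tamoxifen stimulation.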

[16] = Cellular Toxicity (caspase-3) SHSY5Y (AID 657); conditions: SH-SY5Y caspase-3 activation, DMSO zero, 10 µM staurosporine = 100%; series mostly up to 91.7 µM
In short: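 Luminescent Caspase-Glo 3/7 read-out, 1 hr room temperature, follows 16 hours of compound treatment of SH-SY5Y cells at 37 °C. Normalization: DMSO basal, 10 uM staurosporine as 100%; AC50 values from Hill-equation concentration-response fits.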

[17] = Cellular Toxicity (caspase-3) BJ (AID 658); conditions: BJ fibroblasts, luminescence, normalized: DMSO 0%, staurosporine 100%; series mostly up to 91.7 µM
In short: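 Luminescent aminoluciferin-substrate cleavage reports caspase 3/7 activity in normal human BJ fibroblasts after 16 hr compound exposure at 37 °C. Normalized to DMSO (basal) and 10 uM staurosporine (100%); AC50 from Hill fit of concentration-response.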

[18] = Cellular Toxicity (caspase-3) MRC-5 (AID 659); conditions: MRC-5 cells, luminescence, normalized: DMSO 0%, 10 µM staurosporine 100%; series mostly up to 91.7 µM
In short: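 Luminescence from caspase-cleaved aminoluciferin substrate (Caspase-Glo 3/7, 1 hr RT) reports caspase 3/7 activity in MRC-5 lung fibroblasts after 16 hr compound exposure. Normalized to DMSO basal and 10 uM staurosporine as 100%; AC50 from Hill fits.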

[19] = Cell Viability - Renal Proximal Tubule (AID 545); conditions: renal proximal tubule cells viability, primary cells of rat origin; series mostly up to 91.7 µM;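 also: cells exposed to compound for 40 hours; nearly all actives have a fitted effect of over 40% in size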
In short: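 Viability taken as intracellular ATP (CellTiter-Glo luminescence) after 40 hr, 37 °C compound treatment of primary proximal tubule cells from rat kidney, 1000 cells/well; Hill-equation fits of qHTS concentration-response data gave AC50.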

[20] = Cellular Toxicity (caspase-3) HUV-EC-C (AID 656); conditions: HUV-EC-C cells, caspase-3 activation (apoptosis), vehicle = 0, 100 µM tamoxifen = 100%; series mostly up to 92.2 µM
In short: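 Luminescent Caspase-Glo 3/7 readout after 16 h, 37 °C compound exposure of HUV-EC-C endothelial cells, 1000 per well, complete medium. AC50 derived by Hill fitting, with DMSO as baseline and 100 uM tamoxifen as full activation.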

CC/C(C)=N/O
inactive: Potency [1] > 92 µM | Potency [2] > 92 µM | Potency [3] > 92 µM | Potency [4] > 92 µM | Potency [5] > 92 µM | Potency [6] > 92 µM | outcome [7] | activity change, negative = cytotoxicity [8] 3.53% | Potency [9] | Potency [10] | Potency [11] | Potency [12] | Potency [13] | Potency [14] | caspase-3 activation [15] -0.144% | outcome [16] | outcome [17] | outcome [18]

CCN(CC)c1cccc(O)c1
inactive: Potency [1] > 92 µM | Potency [2] > 92 µM | Potency [3] > 92 µM | Potency [4] > 92 µM | Potency [5] > 92 µM | Potency [6] > 92 µM | outcome [7] | activity change, negative = cytotoxicity [8] 0.0315% | Potency [9] | Potency [10] | Potency [12] | Potency [19] | Potency [13] | Potency [14] | caspase-3 activation [15] 0.712% | outcome [20] | outcome [16] | outcome [17] | outcome [18]

Cc1ccc2c(c1[N+](=O)[O-])C(=O)c1ccccc1C2=O
active: Potency [3] 0.351 µM
inactive: Potency [1] > 92 µM | Potency [2] > 92 µM | Potency [4] > 92 µM | Potency [5] > 92 µM | Potency [6] > 92 µM | outcome [7] | activity change, negative = cytotoxicity [8] 3.24% | Potency [9] | Potency [10] | Potency [11] | Potency [12] | Potency [13] | Potency [14] | caspase-3 activation [15] -1.22% | outcome [16] | outcome [18]

CCCCC(CC)COC(=O)CCCCC(=O)OCC(CC)CCCC (stereo not given)
inactive: Potency [1] > 92 µM | Potency [2] > 92 µM | Potency [3] > 92 µM | Potency [4] > 92 µM | Potency [5] > 92 µM | Potency [6] > 92 µM | outcome [7] | activity change, negative = cytotoxicity [8] 3.75% | Potency [9] | Potency [10] | Potency [12] | Potency [13] | Potency [14] | caspase-3 activation [15] -0.708% | outcome [20] | outcome [16] | outcome [17] | outcome [18]

NC(=O)/N=N/C(N)=O
inactive: Potency [1] > 92 µM | Potency [2] > 92 µM | Potency [3] > 92 µM | Potency [4] > 92 µM | Potency [5] > 92 µM | Potency [6] > 92 µM | outcome [7] | activity change, negative = cytotoxicity [8] 10.3% | Potency [10] | Potency [11] | Potency [12] | Potency [19] | Potency [13] | Potency [14] | caspase-3 activation [15] -2.04% | outcome [20] | outcome [16] | outcome [17] | outcome [18]

CC1(N)CCC(C(C)(C)N)CC1 (stereo not given)
inactive: Potency [1] > 92 µM | Potency [2] > 92 µM | Potency [3] > 92 µM | Potency [4] > 92 µM | Potency [5] > 92 µM | Potency [6] > 92 µM | outcome [7] | activity change, negative = cytotoxicity [8] -2.82% | Potency [9] | Potency [10] | Potency [11] | Potency [19] | Potency [13] | Potency [14] | caspase-3 activation [15] 1.23% | outcome [20] | outcome [16] | outcome [17] | outcome [18]
